Experimental data from article PMC7819943, “Rice protein-binding microarrays: a tool to detect cis-acting elements near promoter regions in rice”.
Whole data set: some 68,000 sequences, median “fluorescence intensity (a.u.)” near 9,100, cut for the highest 2% near 16,000. The list comes from a sample in which the highest values are over-represented; it also holds similar and randomly drawn sequences.

target: OsWRKY34 (Oryza sativa, UniProt Q0JBA9 1-250); test: protein-binding microarray (RPBM); PBS, 2% BSA, 51.3 ng/ul salmon testes DNA, 50 uM zinc acetate, 200 nM TF, 25 C, 1 h; high values mean tight binding; details: protein: recombinant; tags: N-terminal polyhistidine and DsRed monomer fusion (pET32a); label: CyDye5-dUTP incorporated in the synthesized complementary strand; 3' TTTTT single-stranded linker to array surface; dsDNA, one strand shown
Sequence (Q0JBA9 entry or part of it): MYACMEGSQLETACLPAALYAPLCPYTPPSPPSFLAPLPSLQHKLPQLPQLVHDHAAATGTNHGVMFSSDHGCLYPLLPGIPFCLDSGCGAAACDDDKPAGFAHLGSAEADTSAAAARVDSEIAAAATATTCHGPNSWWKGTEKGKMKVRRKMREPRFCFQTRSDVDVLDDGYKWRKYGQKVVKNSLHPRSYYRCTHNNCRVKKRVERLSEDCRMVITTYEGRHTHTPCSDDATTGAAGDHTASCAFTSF
Method in brief: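 An Axon 4000B scanner gave the binding signal as per-feature fluorescence intensity in arbitrary units. This followed washing of a custom Agilent array that had been incubated for 1 h at 25 °C with 200 nM protein in PBS, 2% BSA, salmon testes DNA and 50 µM zinc acetate. The proteins were transcription factors fused at the N-terminus to polyhistidine and DsRed, expressed in E. coli BL21-CodonPlus and purified on Ni–NTA.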

Row | Sequence | binding signal
1 | CTTTCTTCTGTGTGGTGGGTTTTAGCCGGTTTCTCGCAATCGGAGTCACCTAGTGCAG | 18400 fluorescence intensity (a.u.)
2 | TCTCCTCTCTCTCTCTTCTTCCCGGGGAGGCGGGGAGCGGCGGAGTCACCTAGTGCAG | 11700 fluorescence intensity (a.u.)
3 | CTTGCGGTTCATTTGGGGTTGGTTGGTTCTAGGGTACTGTCGGAGTCACCTAGTGCAG | 16700 fluorescence intensity (a.u.)
4 | GGTTAGGGTTTGGGGTGGGGAGGGGTGGATGCGCGTGGGCCGGAGTCACCTAGTGCAG | 21600 fluorescence intensity (a.u.)
5 | AGAGGAGACAGAACCCCTGACTTTATACAGTTTGCAGTTACGGAGTCACCTAGTGCAG | 8340 fluorescence intensity (a.u.)
6 | TCGATTCCGGCGTGCGAATTCCTCCACCTCGCCGCCGCCGCGGAGTCACCTAGTGCAG | 8810 fluorescence intensity (a.u.)
7 | GGAGGGGTTGGAAAAATTCGGTGTTCGTGGCCGCCTTCACCGGAGTCACCTAGTGCAG | 13400 fluorescence intensity (a.u.)
8 | GTTGGAGTTGGAGGAGGTGGTGCCGTGGTGGGGATTGATGCGGAGTCACCTAGTGCAG | 10500 fluorescence intensity (a.u.)
9 | ACTTTCCTACACACAAACTTTCAACTTTTTCATCACATCGCGGAGTCACCTAGTGCAG | 8900 fluorescence intensity (a.u.)
10 | GGGTGGGTTGATTTGATAGACTTCTTTTGCTTTTGATAAACGGAGTCACCTAGTGCAG | 29100 fluorescence intensity (a.u.)
11 | AGTAGCAGCAGCAGCAGCAGGCAGGAGGGAGTGGGTTTGTCGGAGTCACCTAGTGCAG | 9600 fluorescence intensity (a.u.)
12 | TGGGATGTATTTGAGTTGTGATGCATTTCTTTTAGGATTTCGGAGTCACCTAGTGCAG | 8310 fluorescence intensity (a.u.)
13 | AGGGAGGGAGGGAGGAGGAAGGAGGACTGACATGTGGGCCCGGAGTCACCTAGTGCAG | 9250 fluorescence intensity (a.u.)
14 | CTCTCTGTGTGTGTGTTTGCTTTCTTGGGCTGTATCGACTCGGAGTCACCTAGTGCAG | 11800 fluorescence intensity (a.u.)
15 | TCCTATGTTTTTCCTGCGGTCCAATCAAACGGTCATTCTTCGGAGTCACCTAGTGCAG | 12300 fluorescence intensity (a.u.)
16 | GCGCGGCGCGGCGGGACGGGGTGGGGCGAGGGCAGCAGCGCGGAGTCACCTAGTGCAG | 8520 fluorescence intensity (a.u.)
17 | ACACCTTCAATCGCTCTCTCATGAATTAACCGAACAAGACCGGAGTCACCTAGTGCAG | 9340 fluorescence intensity (a.u.)
18 | TTGTTGGGTGGGGACGTGGGGTGGGGTTCATGGAGTGGTTCGGAGTCACCTAGTGCAG | 24800 fluorescence intensity (a.u.)
19 | CGATTTTTATTTTTCGCCGGATGGGGTTGACTTTTTTTTACGGAGTCACCTAGTGCAG | 20900 fluorescence intensity (a.u.)
20 | TTGATTTCTCTGAGTTTGTGTTCTTGGCATCATCATCATTCGGAGTCACCTAGTGCAG | 11400 fluorescence intensity (a.u.)

Row | Sequence | binding signal
21 | TTTGGTAAGATTTGAACGGTTGGTTGTATAGGTCATTGACCGGAGTCACCTAGTGCAG | 16900 fluorescence intensity (a.u.)
22 | GGGGAGGCGAGGCGGCGAGGTTATAAAAACGGTGGGGTGGCGGAGTCACCTAGTGCAG | 12200 fluorescence intensity (a.u.)
23 | TCTGCTTCTTCATCCTCGTGCTCTGCTTCTCTCTTCTTCCCGGAGTCACCTAGTGCAG | 8980 fluorescence intensity (a.u.)
24 | ACATTTTAATTTGTAGGGAGAGGTACTATGGGCTTAACTTCGGAGTCACCTAGTGCAG | 9750 fluorescence intensity (a.u.)
25 | TATCTAATAATTGGATGGTTACAACCAAATACTTCTACATCGGAGTCACCTAGTGCAG | 9870 fluorescence intensity (a.u.)
26 | GGGCGACAAGCACGCGTATACCCATCTATCATCCCGCTCCCGGAGTCACCTAGTGCAG | 8390 fluorescence intensity (a.u.)
27 | TCCTGTTTAAAGTTTTTTTTTGTGATTTTTAGATAAAAAACGGAGTCACCTAGTGCAG | 9030 fluorescence intensity (a.u.)
28 | CTGGGGTTGGCCTGGGCTGATATATGTTTGGCGCTCAAAACGGAGTCACCTAGTGCAG | 11100 fluorescence intensity (a.u.)
29 | GCAAAAGCCAAACTGAATTCCCGACGCGTGCGCGCGCGCACGGAGTCACCTAGTGCAG | 8180 fluorescence intensity (a.u.)
30 | TGTTTTCTTCTCATTCTTCTTTTTTCCCTTTCTTTTGCTCCGGAGTCACCTAGTGCAG | 8390 fluorescence intensity (a.u.)
31 | GGTGAAGCTCTGCGCTGACACGTTGATGCAGCGGAGCACGCGGAGTCACCTAGTGCAG | 18900 fluorescence intensity (a.u.)
32 | CGCTCCACATAGGCTAGGCCCATGTCCCTTAGAGGATCCTCGGAGTCACCTAGTGCAG | 8380 fluorescence intensity (a.u.)
33 | GGGCTGGAGATGGAGATGGAGATGGAGATGGAGGGTGGGTCGGAGTCACCTAGTGCAG | 8660 fluorescence intensity (a.u.)
34 | TGAGTGGTGGGAGGAGTTAGCAAGTGGTTTGACCGTGGTTCGGAGTCACCTAGTGCAG | 11800 fluorescence intensity (a.u.)
35 | CGACTACTCGGCCGGCCACCTGCGCCGTCTCTACCCCGAGCGGAGTCACCTAGTGCAG | 9320 fluorescence intensity (a.u.)
36 | GTAGTTTTTTTCCTAGTTTCAGTTTTTGTTTTGCTTTTTTCGGAGTCACCTAGTGCAG | 11200 fluorescence intensity (a.u.)
37 | TCTCCTAAAGATTCATGTTACGTATCTCTTACTTCAACAGCGGAGTCACCTAGTGCAG | 8710 fluorescence intensity (a.u.)
38 | GTGACCCAACATTCAGATTCATCTTTTTTTTTCACCTTCTCGGAGTCACCTAGTGCAG | 11300 fluorescence intensity (a.u.)
39 | CATGTCCAACGTTTGACCATTTGCCTTATTTAAAATTTTTCGGAGTCACCTAGTGCAG | 9250 fluorescence intensity (a.u.)
40 | TTCTTCTTGGTGGTGGTGGGGCCTGGAAACTATGTGACTTCGGAGTCACCTAGTGCAG | 18200 fluorescence intensity (a.u.)

Row | Sequence | binding signal
41 | GTCTACTATCCTCTTTCATTGTCTTTTTGTTGGTTGGTTTCGGAGTCACCTAGTGCAG | 17600 fluorescence intensity (a.u.)
42 | CACTTACACTTTCATTTTCGCTTCATGTAAAATAGTCAACCGGAGTCACCTAGTGCAG | 8980 fluorescence intensity (a.u.)
43 | AATGGCTAGCGTATAATCTGTCTTGGAATCACTTTGCTGCCGGAGTCACCTAGTGCAG | 8120 fluorescence intensity (a.u.)
44 | ATCTCTGATCCGTCCAGTTGACCCAAAGCTAGAGTCTTTCCGGAGTCACCTAGTGCAG | 10700 fluorescence intensity (a.u.)
45 | CAGTTTGAGTTTTTGTTAGTTATTTCGTTTATTTTTTTTTCGGAGTCACCTAGTGCAG | 12300 fluorescence intensity (a.u.)
46 | CGCGCCGCCCGCCGTCCCCATGCCACCGCGCTGCCCGCCGCGGAGTCACCTAGTGCAG | 10200 fluorescence intensity (a.u.)
47 | GCTGCTCGGATTTGATTGATTGATTGATTGGCGGGTGGTCCGGAGTCACCTAGTGCAG | 8590 fluorescence intensity (a.u.)
48 | ATAGCACCTCGAAACACCAAACTATTGCTATTAACATTTTCGGAGTCACCTAGTGCAG | 9650 fluorescence intensity (a.u.)
49 | ATCTACTACTATTCTACTCTACTCGCAAGTCTCACAAACACGGAGTCACCTAGTGCAG | 8740 fluorescence intensity (a.u.)
50 | TTTGGTTACCGCATTTTTGTGTTCTTCTGTGCAGTTTAGCCGGAGTCACCTAGTGCAG | 8150 fluorescence intensity (a.u.)
51 | TGTTTGCACTTCATTCCATTCCATTCCACCTCCACTGCTTCGGAGTCACCTAGTGCAG | 8390 fluorescence intensity (a.u.)
52 | GGACCATCTCCGCCGCCGCCGCTGCCATCACTTCGTCCTCCGGAGTCACCTAGTGCAG | 17600 fluorescence intensity (a.u.)
53 | AGTTCGGGGTGGTTTAAAGTGTAAAAAAATGTTAATAAAACGGAGTCACCTAGTGCAG | 8870 fluorescence intensity (a.u.)
54 | GGGGAGGGAGCCGGGCGGGATTCAGCCATGAGGAGGAGGGCGGAGTCACCTAGTGCAG | 9050 fluorescence intensity (a.u.)
55 | TTTTTCGTTTCCTTTCCGTGTTCTTTTTTTTTTCTTCCATCGGAGTCACCTAGTGCAG | 10100 fluorescence intensity (a.u.)
56 | AACATCTGCCTGCTCACTAAAATGATCTACCGGCTTTTTTCGGAGTCACCTAGTGCAG | 8620 fluorescence intensity (a.u.)
57 | CGCTCACTCGTCTCCTCTCGGTTTCTTTCTCTCTCTCTCTCGGAGTCACCTAGTGCAG | 8160 fluorescence intensity (a.u.)
58 | CACTCCTGCTGCCGTCCAGTTGCAATTGCGTTTTCTCCTTCGGAGTCACCTAGTGCAG | 16700 fluorescence intensity (a.u.)
59 | AACGCGTGTATTTCTATGCTTTTGATATTGATCTTGCATCCGGAGTCACCTAGTGCAG | 8230 fluorescence intensity (a.u.)
